A selection: hits, their analogues and other compounds. The true share with any hit is near 3.8%.
ERa coact pot = enhancers of ERα–SRC-1 coactivator binding, primary screen, biochemical, TR-FRET, ERα LBD, low estradiol. TR-FRET ERalpha-LBD/SRC-Cy5 coactivator binding, 2 h; 100 = basal binding, no effect. 86,000 tested, 1.3% active. coactivator binding (% of control), % at 25.6 µM; in the data active = activity above about 200%;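 also: binding measured in presence of low estradiol as agonist stimulus; 0% = peptide alone without receptor and 100% = receptor with peptide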
Smad3 inh = Smad3/FoxH1 peptide binding inhibitors, primary screen, biochemical, TR-FRET | 88,000 tested, 0.29% active | inhibition, % at 25 µM | AID 630, 2007 | Mothers against decapentaplegic homolog 3 (Homo sapiens), P84022 | TR-FRET Smad3/Dy647-FoxH1 peptide binding, europium anti-His;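 active = compounds that reduce the energy-transfer binding signal between the protein and its labelled peptide by more than half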;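 also: 0% = Smad3 plus labelled peptide maximal FRET and 100% = peptide-only background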
ERa coact inh = ERα–SRC-1 coactivator interaction inhibitors, primary screen, biochemical, TR-FRET, ERα LBD, estradiol-bound. 86,000 tested, 1.7% active. TR-FRET ER-alpha LBD / SRC-1 peptide. AID 629, 2007. inhibition, % at 25.6 µM. Estrogen receptor (Homo sapiens), P03372; in the data active = inhibition above about 50%;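 also: 0% = receptor plus peptide control and 100% = peptide only without receptor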
Calb biofilm kill = clotrimazole potentiators killing Candida biofilms, primary screen, with clotrimazole, Alamar Blue; C. albicans biofilm + clotrimazole; inhibition, % at 6 µM; 85,000 tested, 0.14% active;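 active = inhibition above 20%; inactive = inhibition below 20%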;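 also: preformed 24 hr biofilms exposed to compound for 48 hr; 0% = biofilm without compound and 100% = blank killed by clotrimazole plus chlorhexidine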
ERb SRC1 inh = inhibitors of ERβ-SRC1 coactivator interaction, primary screen, biochemical, TR-FRET, ERβ LBD, SRC-1 peptide. TR-FRET ER-beta LBD / SRC1-Cy5 peptide binding; receptor agonist-loaded with 1 µM estradiol. AID 633, 2007. 86,000 tested, 1.3% active. inhibition, % at 25.6 µM. Estrogen receptor beta (Homo sapiens), Q92731;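 active = compounds whose percent inhibition of the receptor-coactivator binding signal exceeds about 50% in the single-dose screen, limit read from the data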;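 also: 0% = receptor plus peptide wells without compound and 100% = peptide-only wells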
Target sequence (Q92731 whole entry, looked up, the tested form may be a part): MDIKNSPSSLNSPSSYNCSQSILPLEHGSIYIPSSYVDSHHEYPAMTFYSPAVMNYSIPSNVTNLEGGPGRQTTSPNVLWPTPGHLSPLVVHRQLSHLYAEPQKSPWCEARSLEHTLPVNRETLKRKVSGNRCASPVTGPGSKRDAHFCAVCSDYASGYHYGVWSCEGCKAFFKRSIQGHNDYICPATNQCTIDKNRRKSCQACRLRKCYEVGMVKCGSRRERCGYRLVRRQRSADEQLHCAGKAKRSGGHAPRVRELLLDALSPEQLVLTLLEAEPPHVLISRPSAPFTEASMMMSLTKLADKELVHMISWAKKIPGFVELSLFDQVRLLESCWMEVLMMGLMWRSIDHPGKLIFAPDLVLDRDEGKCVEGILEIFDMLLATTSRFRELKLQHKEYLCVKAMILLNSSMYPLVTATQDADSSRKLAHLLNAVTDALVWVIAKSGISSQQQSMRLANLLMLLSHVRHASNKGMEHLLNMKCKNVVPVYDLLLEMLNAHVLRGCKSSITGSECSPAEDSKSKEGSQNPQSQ
An asterisk follows results filed as active; / = no result shown; [ ] = dose if it differs, or a comment.

SMILES	ERa coact pot	Smad3 inh	ERa coact inh	Calb biofilm kill	ERb SRC1 inh
Cc1nn(CC(=O)Nc2ccc3c(c2)nc(CN2CCCC2)n3C)c(=O)c2ccccc12	79	4	70*[fluorescence artefact?]	-1	40
COc1ccc(C(=O)NCC(c2cccnc2)N2CCN(c3ccccc3OC)CC2)cc1OC (centres undefined)	99	-3	-8	24*	-8
COc1ccc(Cn2c(-c3ccco3)nc3oc4ccccc4c(=O)c3c2=O)cc1	145	-31	45	5	27
NC(=O)/C(=N\OC(=O)c1ccco1)c1nc(-c2ccc(Br)cc2)cs1	86	-2	66*[fluorescence artefact?]	12	47
Cc1ncc(CSC(=N)N)n1Cc1ccccc1	/	8	/	/	/
C[N+]1(CCC(=O)c2ccco2)CC2CCC(CC2)C1 (centres undefined)	/	22	/	/	/
CCC/C(=N/Nc1ccc(Cl)cc1)c1cnnc(-c2ccccc2)n1	12	11	94*	6	67*[fluorescence artefact?]
O=C(NCCCN1CCN(Cc2ccccc2)CC1)C1CCN(c2nnc(-n3cccc3)s2)CC1	87	13	29	5	21
O=C(NCSc1ccnc(SCNC(=O)c2ccccc2)n1)c1ccccc1	252*	-5	-6	9	10
CO[C@@H](NC(N)=O)C(=O)O	/	0	/	/	/
CC(NC(=O)C1CC1)C(c1cccs1)N1CCN(c2ccccc2)CC1 (centres undefined)	141	-2	-7	-1	56*[fluorescence artefact?]
CC(C)OC(=O)CSc1nnc(Cc2ccccc2)n1C	95	-18	2	8	6
CCn1c(SCC(=O)Nc2ccc(NC(=O)c3ccco3)c(OC)c2)nc2ccccc2c1=O	154	-17	65*	3	43
O=C1[C@@H]2[C@H](C(=O)N1CN1CCSCC1)[C@H]1[C@@H]3C=C[C@@H]([C@@H]4C(=O)N(CN5CCSCC5)C(=O)[C@@H]34)[C@@H]21	/	-3	/	/	/
COc1ccc(C2SCC(C(=O)NCc3ccc(F)cc3)N2C(C)=O)cc1 (centres undefined)	513*[fluorescence artefact?]	-5	-7	4	7
C=CCn1cnc2c(c1=O)c1nc3ccccc3nc1n2/N=C/c1cccc(OC)c1	94	-9	68*[fluorescence artefact?]	-4	33
O=C(O)CCCC(=O)N1CCN(c2cccc(Cl)c2)CC1	331*[fluorescence artefact?]	22	-10	5	-1
C[C@@](N)(/C=C/c1ccccc1)C(=O)O	/	-12	/	/	/
CC[C@](N)(C(=O)O)C(C)C	/	-5	/	/	/
CCc1nc(SCC(=O)c2cccs2)c2oc3ccccc3c2n1	224*	-16	-5	0	-9
CCn1c(C)nc2cc(-c3nnc(-c4c(-c5ccccc5)noc4C)o3)ccc21	373*[fluorescence artefact?]	15	-18	2	-3
CCOC(=O)c1ccc2nc(NC(=O)c3cccs3)sc2c1	106	4	78*[fluorescence artefact?]	2	54*[fluorescence artefact?]
Oc1c(C(O)(c2ccccc2)c2ccc3ccccc3c2O)ccc2ccccc12	/	18	/	/	/
COc1cc(NCCCCCCCN)c2ncccc2c1	38	16	78*[fluorescence artefact?]	6	39
Nc1ccc(S(=O)(=O)NCc2nccs2)cc1	/	6	/	/	/
SMILES	ERa coact pot	Smad3 inh	ERa coact inh	Calb biofilm kill	ERb SRC1 inh
COc1ccc(C(=O)Nc2cc(C)c3c(=O)oc4ccccc4c3n2)cc1	143	-2	53*[fluorescence artefact?]	9	29
O=C(CSc1nc2cc(Cl)ccc2s1)c1ccco1	73	-8	12	7	8
COC(=O)c1ccc2c(=O)n(CCCCCC(=O)NCc3ccc4c(c3)OCO4)c(=O)[nH]c2c1	78	2	88*	4	43
CCOC(=O)/C(=C\Nc1ccccc1C(F)(F)F)Sc1ncc(C(F)(F)F)cc1Cl	90	-11	-6	7	-2
Cc1cc(NC(=O)COc2cccc(C)c2C)no1	96	12	3	0	-5
N[C@@H](Cc1ccnnc1)C(=O)O	/	-8	/	/	/
CCOC(=O)N1CCN(C(=O)CS(=O)(=O)c2cn(Cc3ccccc3Cl)c3ccccc23)CC1	94	4	6	6	2
O=C(O)/C(Cc1cn[nH]n1)=N\O	/	-4	/	/	/
Cc1cc(NC(=O)CSc2nnc(-c3ccco3)o2)no1	255*[fluorescence artefact?]	5	2	5	0
CCS(=O)(=O)N1CCC(C(=O)NCc2ccc(F)cc2Cl)CC1	108	3	-1	-5	2
CCOC(=O)c1c(NC(=O)CSc2n[nH]c(-c3ccco3)n2)sc(C)c1C	103	3	3	7	0
S=c1[nH]nc(-c2cc(-c3ccco3)[nH]n2)n1-c1ccccc1	59	-11	-6	-1	-14
COc1ccc(-c2nnc(-c3cc4c(ccc5ccccc54)oc3=O)o2)cc1	120	-2	52*	4	20
CC(C)OC(=O)CSc1nc2cc3c(cc2cc1C#N)OCO3	189	25	21	3	22
C=CCN1C(c2ccccc2)=CS/C1=C(\C#N)c1nnc2n1CCCCC2	100	51*	1	3	5
O=C(COc1ccccc1)Nc1ccc2c(c1)nc1n2CCOC1	125	10	10	7	-6
c1ccc2c(c1)oc1c(NCc3ccc4c(c3)OCO4)ncnc12	378*[fluorescence artefact?]	12	-3	5	-5
N=C(N)SC(c1ccccc1)c1ccccc1	/	-4	/	/	/
COc1ccc(NC(=O)C(C/C=C(/C)Cl)C(C)=O)cc1 (centres undefined)	92	-2	22	21*	21
CN(C1CCCCC1)S(=O)(=O)c1ccc(C(=O)O)cc1	101	-10	6	25*	8
COC(=O)CCCC(=O)O	/	-12	/	/	/
O=C(N/N=C\c1cc(Br)cs1)C1COc2ccccc2O1 (centres undefined)	115	8	-1	3	0
Cc1cccc(-n2nc3c(c2NC(=O)c2ccc(Br)o2)CSC3)c1	211*	6	1	2	0
O=C(COC(=O)c1ccco1)Nc1ccc(Br)cc1	98	8	22	5	24
Cc1onc(-c2ccccc2)c1-c1nc2ccccc2c(=O)o1	95	3	-3	2	-5
Cc1ccc(-n2ncc3c(=O)[nH]c(SCC(=O)N4CCC(C)CC4)nc32)cc1C	346*[fluorescence artefact?]	25	8	10	18
CC(C)(C)c1ccc(CN2CCN([C@H](c3ccccc3)c3ccc(Cl)cc3)CC2)cc1	/	10	/	/	/
COc1ccc(CNC(=O)c2cc3c(=O)n4ccccc4nc3n(Cc3ccco3)c2=N)cc1	36	7	91*[fluorescence artefact?]	5	57*[fluorescence artefact?]
COc1ccccc1/C=c1\sc2nc(-c3cccs3)nn2c1=O	76	-2	3	8	17
COc1ccc(C(=O)c2ccc(N3CCN(C(=O)c4ccc(F)cc4)CC3)c(F)c2)cc1Br	292*[fluorescence artefact?]	11	24	3	22
